Measurements reported in PubChem BioAssay AID977607 (Broad Institute, 2014).
Among all 1,500 compounds or so, about 460 (31%) were called active. Not shown: some 1% with an inconclusive outcome.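 How the source made its calls: active means curve reaches 40% activation over neutral controls at an AC40 no higher than the top valid tested concentration; inconclusive means no clear call, values can overlap the other calls; inactive means signal moving opposite to the expected increase, and the rest.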 Not all results are given here. Measured potencies and affinities stand elsewhere.

Test: GLuc-reported insulin release enhancers, glucose-stimulated beta cells – cell-based, INS-1E, Gaussia luciferase, luminescence, cherry-pick, set 2, dose response (AID 977607);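 further: 0% = median of the plate neutral control wells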
Conditions: INS-1E GLuc insulin secretion reporter, 2-3 h, stronger effect = higher value; at 35 µM, 100% = signal doubled over neutral wells unless noted

Max activation, inactive:
CCOc1ccc(C(C)=O)cc1COC(=O)CN1C(=O)NC2(CCCC2)C1=O -28.5% [at 0.005 µM, 100% = signal doubled over neutral wells]
COc1ccc2ccc(=O)oc2c1CC=C(C)C -13.3% [at 0.015 µM, 100% = signal doubled over neutral wells]
CCOC(=O)Cn1c(=O)n(Cc2ccc(OC)cc2)c(=O)c2cccnc21 -22.7% [at 0.005 µM, 100% = signal doubled over neutral wells]
COc1ccc(CNC(=O)COC(=O)c2cc(C)nc3ccccc23)cc1 16.2%
CCOC(=O)c1c(C)[nH]c(C(C)=NNC(=O)c2cccs2)c1C -42% [at 11 µM, 100% = signal doubled over neutral wells]
CCOC(=O)c1oc2ccccc2c1NC(=O)c1ccco1 -17.8% [at 0.135 µM, 100% = signal doubled over neutral wells]
CNC(=O)C(=O)NCC1OCCCN1S(=O)(=O)c1ccc(F)cc1C (stereo not drawn) -17.8% [at 0.005 µM, 100% = signal doubled over neutral wells]
CC(C)NC(=O)C1(C)CCN1Cc1cccc(C#N)c1 (stereo not drawn) -13.6% [at 0.0016 µM, 100% = signal doubled over neutral wells]
COc1ccc(-c2cccc(C(=O)Nc3ccc(C)cc3)c2)cc1 26.8%
Cc1cccc(C(=O)NC(=S)NNC(=O)COc2c(C)cccc2C)c1 -26.2% [at 11 µM, 100% = signal doubled over neutral wells]
Cc1ccc(-n2nnnc2SCc2ccc(C(=O)O)cc2)cc1C -23.5% [at 3.8 µM, 100% = signal doubled over neutral wells]
N#Cc1sc2nc(C3CC3)cc(-c3ccccc3)c2c1N -14.8% [at 0.015 µM, 100% = signal doubled over neutral wells]
N#CC1=C(N)Oc2nc(-c3ccccc3)[nH]c2C1c1cccnc1 (stereo not drawn) -20.8% [at 0.005 µM, 100% = signal doubled over neutral wells]
O=C1CSC(c2cccc(O)c2)N1Cc1ccccc1 (stereo not drawn) -24.7% [at 0.005 µM, 100% = signal doubled over neutral wells]
C/C=C/c1ccc(OCCN2C(=O)NC(C)(C)C2=O)c(OC)c1 -11.4% [at 0.005 µM, 100% = signal doubled over neutral wells]
CCn1ccc(C(=O)Nc2ccccc2SC)n1 -10.4% [at 0.046 µM, 100% = signal doubled over neutral wells]
O=S(=O)(NCc1ccccc1)c1ccc(S(=O)(=O)N2CCCCC2)cc1 -11.7% [at 3.8 µM, 100% = signal doubled over neutral wells]
NS(=O)(=O)c1ccc(CNC(=O)c2cc(S(=O)(=O)N3CCOCC3)ccc2N2CCCC2)cc1 -17.8% [at 0.0016 µM, 100% = signal doubled over neutral wells]
CNS(=O)(=O)c1ccc2c3c(cccc13)C(=O)N2 19.7%
CC(=O)Nc1cccc(-n2c(=O)n(Cc3ccccc3)c(=O)c3[nH]cnc32)c1 18.8% [at 1.2 µM, 100% = signal doubled over neutral wells]
N#CCCCc1cc2ccccc2cn1 -14.5% [at 0.046 µM, 100% = signal doubled over neutral wells]
COc1ccc(/C=N/NC(=O)Cn2cnc3ccccc3c2=O)cc1OC 23.7% [at 11 µM, 100% = signal doubled over neutral wells]
COc1cc(/C=N/NC(=O)CNC(=O)c2cccs2)ccc1O -23.7% [at 0.015 µM, 100% = signal doubled over neutral wells]
COc1cc(/C=N/Nc2cc(C)nc(NS(=O)(=O)c3ccc(C)cc3)n2)ccc1O 36.9% [at 3.8 µM, 100% = signal doubled over neutral wells]
CCNc1nc(CC)nc2c1oc1ccccc12 -18.9% [at 0.015 µM, 100% = signal doubled over neutral wells]
Cc1cccc(-n2c(C)c(C)c3c(N)ncnc32)c1 29.8%
N#CCc1nn2c(-c3ccccc3)ccnc2c1C#N -20% [at 0.015 µM, 100% = signal doubled over neutral wells]
COc1ccc(/C=C/c2nc(C#N)c(NCCN(C)C)o2)cc1OC -15.9% [at 0.42 µM, 100% = signal doubled over neutral wells]
CCOCC(=O)Nc1c(C(=O)OCC)oc2ccccc12 28.8% [at 3.8 µM, 100% = signal doubled over neutral wells]
Nc1[nH]c(C(=O)c2ccccc2)c(-c2ccncc2)c1C(=O)NCc1cccc2ccccc12 -29.2%
C[C@@H]1CN([C@H](C)CO)C(=O)c2cc(C3=CCCCC3)cnc2O[C@H]1CN(C)C(=O)CN1CCOCC1 -24.7% [at 0.005 µM, 100% = signal doubled over neutral wells]
O=C(c1cccs1)N(Cc1cccc(F)c1)C1CCS(=O)(=O)C1 (stereo not drawn) 26.2% [at 0.005 µM, 100% = signal doubled over neutral wells]
O=C(c1cccs1)N(Cc1ccc(Cl)cc1)C1CCS(=O)(=O)C1 (stereo not drawn) 21.3%
CCOC(=O)C1=NN(C(=O)Nc2cccc(C(F)(F)F)c2)C2C(=O)N(c3cccc(C(F)(F)F)c3)C(=O)C12 (stereo not drawn) 17.3% [at 3.8 µM, 100% = signal doubled over neutral wells]
N#Cc1ccc(-c2ccc3c(c2)[C@@H]2[C@@H](CCN2C(=O)C2CCCC2)[C@@H](CO)N3)cc1 -29.6%
O=C(CCn1nc(-c2ccc(Cl)cc2)ccc1=O)NCCCN1CCCCCC1 -17.5% [at 0.005 µM, 100% = signal doubled over neutral wells]
CC(C)(C)C1=Nn2c(nnc2C2CCCCC2)SC1 27% [at 11 µM, 100% = signal doubled over neutral wells]
C=CCNc1cc(C)oc(=O)c1C(=O)CCC -21.1% [at 0.015 µM, 100% = signal doubled over neutral wells]
CCN1CCN(CCCNC(=O)c2ccc3c(c2)N(Cc2ccccc2)CCS3)CC1 -25.6% [at 11 µM, 100% = signal doubled over neutral wells]
CCOC(=O)c1sc2nc(C)[nH]c(=O)c2c1C 8.29% [at 0.135 µM, 100% = signal doubled over neutral wells]
CCCCc1nc(N)c(C#N)c(-c2ccco2)c1CCC 35.2%
COc1ccc(CCNC(=O)CCC(=O)c2cccs2)cc1OC 35.6% [at 1.2 µM, 100% = signal doubled over neutral wells]
COc1ccc(CCNC(=O)CCCc2nnc3n(C)c(=O)c4sccc4n23)cc1OC -17.7% [at 0.0016 µM, 100% = signal doubled over neutral wells]
COc1ccc(-n2c3c(c(=O)[nH]c2=O)C(NS(=O)(=O)c2ccc(Cl)cc2)(C(F)(F)F)C(=O)N3)cc1 (stereo not drawn) -27.1% [at 0.015 µM, 100% = signal doubled over neutral wells]
N#Cc1cnn2c(C(F)(F)F)cc(-c3ccccc3)nc12 -14.3% [at 0.0016 µM, 100% = signal doubled over neutral wells]
Cc1cc(C)c(CSc2nnnn2-c2ccc(C(=O)O)cc2)c(C)c1 -11.8% [at 1.2 µM, 100% = signal doubled over neutral wells]
O=C(c1cccnc1)N(Cc1ccccc1)c1ccccc1 25.1%
CCCNC(=O)C1(C)CCCN(Cc2cccn2C)C1 (stereo not drawn) -16.6% [at 3.8 µM, 100% = signal doubled over neutral wells]
CC(=O)Nc1ccc(Cl)c(-c2nc3ncccc3o2)c1 24% [at 0.005 µM, 100% = signal doubled over neutral wells]
CC(C)CCN(CC(=O)NCc1ccc(F)cc1)S(=O)(=O)c1ccccc1F -38.5% [at 11 µM, 100% = signal doubled over neutral wells]
CCOc1nc(NC(=O)NS(=O)(=O)Oc2ccccc2Cl)nc(-c2ccccc2)n1 -20.8% [at 0.0016 µM, 100% = signal doubled over neutral wells]
CC1Oc2ccccc2N(Cc2cccc(F)c2)C1=O (stereo not drawn) -13.7% [at 0.005 µM, 100% = signal doubled over neutral wells]
Cc1ccc(-c2ccc([C@@H]3[C@@H]4CN(Cc5ccccc5F)C[C@H]3N4)cc2)cc1 26.7% [at 0.42 µM, 100% = signal doubled over neutral wells]
